Source: PubChem BioAssay (National Center for Advancing Translational Sciences (NCATS))
Hits are enriched below; roughly 4.6% of the tested compounds scored in any of these assays.
D1 ag = agonists of human D1 dopamine receptor. hit rate 1% among 360,000. P21728. HEK293 T-REx D1 cells, calcium flux, agonist mode. activation, % at 2 µM
Target sequence (P21728 whole entry, looked up): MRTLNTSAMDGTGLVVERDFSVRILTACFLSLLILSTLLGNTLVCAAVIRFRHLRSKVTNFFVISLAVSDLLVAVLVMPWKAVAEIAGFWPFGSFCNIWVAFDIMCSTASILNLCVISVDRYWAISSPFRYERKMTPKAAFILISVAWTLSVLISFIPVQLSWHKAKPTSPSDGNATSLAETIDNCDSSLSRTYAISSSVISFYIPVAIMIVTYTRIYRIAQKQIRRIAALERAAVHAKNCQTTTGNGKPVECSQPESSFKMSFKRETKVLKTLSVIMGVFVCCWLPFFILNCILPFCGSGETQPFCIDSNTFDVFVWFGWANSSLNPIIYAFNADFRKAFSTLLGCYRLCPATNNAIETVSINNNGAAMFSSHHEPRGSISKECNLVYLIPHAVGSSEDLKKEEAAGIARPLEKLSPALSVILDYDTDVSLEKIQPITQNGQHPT
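Tetracycline-induced HEK293 TREx D1 cells, force-coupled to calcium signalling, were dye-loaded with a no-wash calcium kit. Compound was pin-added after a 10 s baseline. Fluorescence was read kinetically at 1 cycle/s for 180 s, with calcium rises flagged as agonism.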
D1 PAM = potentiators of human D1 dopamine receptor; P21728; HEK293 TREx D1 cells, calcium flux, dopamine EC20 potentiation; potentiation, % at 10 µM; hit rate 0.036% among 360,000; AID 504651; in the data active = potentiation above about 30%
TRHR PAM = TRH receptor (human) allosteric enhancement | P34981 | TRHR cells, fluo-8 calcium fluorescence, EC20 TRH enhancement | enhancement, % at 2 µM | hit rate 0.66% among 360,000 | AID 493056; in the data active = enhancement above about 30%
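Enhancer read-out: after compound pinning and an initial kinetic agonist-mode read, an EC20 of TRH (10 nM final) was injected and fluo-8 calcium signal (Ex 480/Em 530) followed at 1 s/cycle for 100 cycles in TRHR-expressing cells.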
D1 antagonist = human D1 dopamine receptor antagonism; P21728; HEK293 TREx D1 cells, calcium flux, dopamine EC80; hits give low values; activity change, negative = inhibition, % at 10 µM; hit rate 3.2% among 360,000; AID 504652; in the data active = activity change below about -30%
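Using tetracycline-induced force-coupled D1 Hek293 cells and a calcium dye, signals were followed for 180 s after compound, then for 180 s after EC80 dopamine, to detect inhibitors.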
TRHR agonist = TRH receptor (human) agonism; P34981; TRHR cells, calcium flux fluo-8, FDSS agonist mode; activation, % at 2 µM; hit rate 0.18% among 360,000; AID 493084
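In this calcium-flux screen, cells bearing human TRHR are dye-loaded with fluo-8, baselined for 10 cycles, then exposed to library compounds; positive kinetic calcium responses during the agonist phase mark hits, with TRH as control.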
Large screens that a line does not name were inactive; ! = not active in a repeat. Rule as the data show it, unless noted: active = activation above about 30%; inactive = the rest.

Cc1n[nH]c(C)c1CCCCOc1ccc([N+](=O)[O-])cc1	D1 antagonist -39
Cn1c(=O)c2cc(C(=O)N3CCN(c4cccc(C(F)(F)F)c4)CC3)sc2c2ccccc21	none
COC(=O)CN1C(c2cccc(Cl)c2)=Nc2ccc(Cl)cc2C1c1ccccc1 (stereo unspecified)	none
Cc1oc2ccc(O)c(CN(C)Cc3ccccc3)c2c1C(=O)Nc1ccccc1	D1 antagonist -44
COc1ccc(-c2nn(-c3ccc(F)cc3)c3c2cnc2ccc(F)cc23)cc1OC	none
Cc1ccccc1CCNC(=O)c1ccc2c(c1)c(C)c(C)n2C	none
COc1ccc(CCC(=O)NNC(=O)c2ccc(F)cc2)cc1	D1 antagonist -30.0
N#Cc1nc(Nc2cccc(Br)c2)nc(NC2CCCC2)n1	none
N#Cc1nc(Nc2ccc(-c3ccccc3)cc2)nc(NC2CCCC2)n1	none
Cc1ccccc1OCC(=O)Nc1ccccc1C(=O)OCc1cc(=O)n2c(C)csc2n1	D1 antagonist -40
CC(C)c1ccc(C(=O)NNC(=O)C2C3CCC(C3)C2C(=O)O)cc1 (stereo unspecified)	D1 antagonist -75
Cc1oc2ncn(C)c(=O)c2c1C(=O)NCc1ccc(Cl)cc1	none
COC(=O)c1ccc(NC(=O)COC(=O)c2nc3nccc(C)n3n2)cc1	TRHR PAM 32.5, D1 antagonist -35.0
Cc1nnn(C23C[C@@H]4C[C@@H](CC(C(=O)N5CCN(c6ccccc6)CC5)(C4)C2)C3)n1	D1 antagonist -34.3
Cc1c(Cl)cccc1-n1ncc(C(=O)N2CCN(C)CC2)c1C1CCN(C(=O)OC(C)(C)C)CC1	none
CCOC(=O)c1c(NC(=O)COc2ccccc2F)sc2c1CC(C)(C)NC2(C)C	D1 PAM 35.6
CSc1ccc(C2c3c(oc4cc(C)cc(C)c4c3=O)C(=O)N2CCO)cc1 (stereo unspecified)	D1 antagonist -46
NS(=O)(=O)c1ccc(NS(=O)(=O)c2ccc3c(c2)OCCO3)cc1	none
CCN(CC)S(=O)(=O)c1cc(C(=O)N(C)CC(=O)Nc2ccc(Cl)cc2)ccc1Cl	D1 antagonist -33
Cc1ccc2c(c1)N(CC(=O)O)C(=O)CO2	D1 antagonist -30
C/C=C/c1ccc(OCCN2CCc3ccccc3C2)c(OC)c1	none
O=C(c1ccc2c(=O)n3c(nc2c1)CCCCC3)N1CCN(c2ccc(F)cc2)CC1	D1 antagonist -50
O=C(O)C(Sc1ccncn1)c1ccccc1 (stereo unspecified)	D1 antagonist -34.7
COc1cccc(OCCn2c(-c3ccc(Cl)cc3)nc3ccccc3c2=O)c1	none
CCn1c(NCc2cccc(Cl)c2)nc2ccccc21	none
Cc1ccc(S(=O)(=O)c2c(Nc3ccccc3)sc(C(=O)c3ccc4c(c3)OCO4)c2N)cc1	D1 ag 64
Clc1ccccc1CNCCCSc1nnnn1-c1ccccc1	D1 ag 31.4
N#CN=C(N)c1ccccc1	D1 antagonist -56!
COC(=O)C1=NN(c2ccc(Cl)cc2)C2C(=O)N(c3ccccc3OC)C(=O)C12 (stereo unspecified)	none
O=C(Nc1cccc(Cl)c1)Nc1ccon1	TRHR PAM 39
CC(C)c1cccc(C(C)C)c1NS(=O)(=O)c1cccs1	D1 antagonist -31.4
COc1cccc(CC2(CO)CCCN(Cc3c(C)cc(C)cc3-n3cccn3)C2)c1 (stereo unspecified)	D1 antagonist -36
CCN(CC)S(=O)(=O)c1ccc(NC2CCCc3ccccc32)nc1 (stereo unspecified)	D1 antagonist -31
CCOc1ccc(-c2c(C(=O)N/N=C/c3ccc(OC(C)C)cc3)nnn2-c2nonc2N)cc1	none
Cc1ccc(CS(=O)(=O)CCC(=O)NCc2ccccc2Cl)cc1	D1 ag 43
COc1ccc(C(=O)c2cn(Cc3ccccc3F)c3ccc(F)cc3c2=O)cc1	none
Cc1ccc(S(=O)(=O)Nc2cc3c(cc2Cl)n(C)c(=O)c(=O)n3C)cc1	none
CN(C)S(=O)(=O)c1cccc(NC(=O)c2cccc(S(=O)(=O)N3CCc4ccccc43)c2)c1	D1 antagonist -57.4
COc1ccc(-c2cc(C(=O)Nc3c(C(=O)c4ccc(Cl)cc4)oc4ccccc34)no2)cc1	none
Cc1cc(Cl)ccc1OCCCC(=O)N1CCN(C)CC1	none
COC(=O)c1ccccc1N1C(=O)[C@@H]2C(c3ccc(Br)cc3)=NO[C@@H]2C1=O	D1 antagonist -48
C=CCOC(=O)C1=C(C)NC(SC)=C(C#N)C1c1cccs1 (stereo unspecified)	none
O=C(Nc1ccc(F)cc1)c1ccccc1Oc1ccc(C(F)(F)F)cc1[N+](=O)[O-]	none
COc1ccc(NC(=O)c2ccco2)cc1NC(=O)c1cccc(C)c1OC	D1 antagonist -31
O=[N+]([O-])c1ccc(NC(=S)NCCc2ccc(Cl)cc2)cc1	none
CCOc1ccc(Br)cc1/C=N/O	none
CCc1ccc(NC(=O)NCCN2CCCCC2)cc1	none
C(#Cc1ccccc1)C[N+]1(CC#Cc2cccc3ccccc23)CCOCC1	none
CC(=O)N1c2ccccc2C(=O)C1N1CCN(c2ccc(F)cc2)CC1 (stereo unspecified)	D1 antagonist -45.7
COc1ccc(N2CCN(CCNC(=O)Nc3ccc(C)c(Cl)c3)CC2)cc1	D1 ag 30.6
CCOCCCNC(=O)c1cn(C)c2ccc(S(=O)(=O)N3CCCC3)cc2c1=O	none
CCC1CN(C(=O)N2CCC(C(=O)NCc3cccc(C)c3)CC2)c2ccccc2O1 (stereo unspecified)	D1 antagonist -32
COc1cccc(-c2cc(C(=O)N3CCN(C(=O)c4ccco4)CC3)on2)c1	none
Cc1cc2c(s1)c1cnn(Cc3c(Cl)cccc3Cl)c(=O)c1n2C	none
CCC(=O)Nc1ccccc1-c1nc2ccccc2n(CC(=O)c2ccc(C)c(C)c2)c1=O	none
O=C(CNS(=O)(=O)c1ccc(F)cc1)N1CCN(c2ccc(F)cc2)CC1	none
COc1ccccc1-c1ccc(SCc2ccccc2)nn1	none
C=CCn1c(COc2ccccc2F)nnc1SCC(=O)Nc1cc2oc3ccccc3c2cc1OC	none
O=C(NCCCn1ccnc1)c1ccc2ccccc2c1	D1 antagonist -37.0
CC(C)Oc1ccc(CNC(=O)C2CCN(c3nc4ccccc4nc3C(F)(F)F)CC2)cc1	none
Cc1c(C(=O)NCCc2ccc(Cl)cc2)sc2nc3n(c(=O)c12)CCCC3	D1 ag 99
COc1cccc(CC(=O)N2CCCC(CO)(Cc3ccc(F)cc3F)C2)c1 (stereo unspecified)	D1 antagonist -47
CC(=O)N1c2c(cc(Br)cc2S(=O)(=O)Nc2ccc(OC(F)(F)F)cc2)CC1C (stereo unspecified)	none
COc1ccc(CC(=O)Oc2ccccc2C)cc1	none
